Results: the supplement of paper PMC4894684
Counter-ions that a name gives are not always drawn. ± gives the standard deviation of the averaged measurements.

test system: Toxoplasma gondii RH (in HFF); experiment: parasite growth relative to the screen mean (all compounds = 100%); higher = less inhibition of parasite growth; conditions: 5 µM; 72 h; oxygen 21 %
In short: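 Library compounds, held as 10 mM DMSO stocks, were pinned to 5 µM final onto confluent human foreskin fibroblasts in 96-well plates. The cells were infected within 2 h with RH β-Gal–GFP Toxoplasma (MOI 1:5), grown 72 h at 21% O2, and assayed for parasite number by CPRG β-Gal using in-plate standard curves. Growth is reported relative to the screen mean, in which all compounds = 100%, averaged over two screens, and CellTiter-Blue checked uninfected host-cell viability.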

Row | Compound | parasite growth
1 | COC(=O)[C@H]1[C@H]2C[C@@H]3c4[nH]c5cc(OC)ccc5c4CCN3C[C@H]2C[C@@H](OC(=O)c2cc(OC)c(OC)c(OC)c2)[C@@H]1OC [Reserpine] | 78.4 ± 47%
2 | O=S(=O)(c1cccc2c(Cl)cccc12)N1CCCNCC1 [ML 9 hydrochloride] | 122 ± 19%
3 | COc1cc2ncnc(Nc3ccc(F)c(Cl)c3)c2cc1OCCCN1CCOCC1 [Iressa] | 99 ± 20%
4 | O=C(/C=C/c1c(C(=O)O)[nH]c2cc(Cl)cc(Cl)c12)Nc1ccccc1 [Gavestinel] | 114 ± 17%
5 | O=Nc1ccc(O)c2ncccc12 | < 0%
6 | CC(C)n1nnc2cc(C(=O)O)ccc21 | 81.9 ± 22%
7 | COc1cc(Br)c(S(=O)(=O)Nc2ccc(Cl)c(O[C@@H]3CCN(C)C3)c2)cc1OC | 57.1 ± 16%
8 | O=C1C=CC(=O)C2=C1C1c3ccccc3C2c2ccccc21 | 137 ± 48%
9 | NC[C@@H]1O[C@H](C23CC4CC(CC(C4)C2)C3)Cc2c1ccc(O)c2O | 89.5 ± 18%
10 | CN(C(=O)c1c(O)c2ccccc2n(C)c1=O)c1ccccc1 [Linomide] | 135 ± 4.5%
11 | CN(C)CCCC1(c2ccc(F)cc2)OCc2cc(C#N)ccc21 (centres undefined) [Citalopram hydrobromide] | 122 ± 3.6%
12 | Nc1nc(NCCc2ccc(O)cc2)nc2nc(-c3ccco3)nn12 | 11.2 ± 10%
13 | COP(=O)(OC)OC(c1ccc(Cl)cc1)P(=O)(OC)OC (centres undefined) | 79.4 ± 28%
14 | N#C/C(=C\c1ccc(O)c(O)c1)C(=O)NCCCc1ccccc1 | 154 ± 16%
15 | O=C1NC(c2cccc([N+](=O)[O-])c2)=CCN1c1ccccc1O [Icilin] | 128 ± 36%
16 | Cc1cccc(CCN2CCC(C(=O)c3ccc(NS(C)(=O)=O)cc3)CC2)n1 [E-4031 dihydrochloride] | 150 ± 13%
17 | CSc1ccc2c(c1)C(N1CCN(C)CC1)Cc1ccccc1S2 (centres undefined) [Methiothepin maleate] | < 0%
18 | O=C(NCCN1CCCCC1)c1ccc(I)cc1 [N-[2-(Piperidinylamino)ethyl]-4-iodobenzamide] | 118 ± 12%
19 | c1ccc(C(O[C@@H]2CCCN(CCc3ccc4c(c3)OCO4)C2)c2ccccc2)cc1 [Zamifenacin fumarate] | 128 ± 20%
20 | COc1c(C)c2c(c(O)c1C/C=C(\C)CCC(=O)O)C(=O)OC2 [Mycophenolic acid] | < 0%

Row | Compound | parasite growth
21 | Cn1cc(/C=C2\C(=O)Nc3cccnc32)c2ccccc21 | 131 ± 5.3%
22 | Brc1c(NC2=NCCN2)ccc2nccnc12 [UK 14,304 tartrate] | 101 ± 27%
23 | CC#C[C@]1(O)CC[C@H]2[C@@H]3CCC4=CC(=O)CCC4=C3[C@@H](c3ccc(N(C)C)cc3)C[C@@]21C [Mifepristone] | 135 ± 14%
24 | CCCn1c(=O)c(C)cn2nc(N)nc12 | 145 ± 2.1%
25 | Cn1nnc2c(C(N)=O)ncn2c1=O [Temozolomide] | 89.4 ± 4.9%
26 | CCN(CC)CCCC(C)Nc1nc(C)cc(Nc2ccc3nc(C)cc(N)c3c2)n1 (centres undefined) | 127 ± 2.7%
27 | CCc1ccc2c(-c3cccc(Cl)c3)nc(=O)n(CC)c2n1 | 152 ± 17%
28 | CNC(=O)c1cc2c(cn1)[nH]c1ccccc12 | 124 ± 19%
29 | Nc1nc(Nc2ccccc2)nc2c1ncn2[C@@H]1O[C@H](CO)[C@@H](O)[C@H]1O | 123 ± 7.1%
30 | NCC(O)(CS(=O)(=O)O)c1ccc(Cl)cc1 (centres undefined) [2-Hydroxysaclofen] | 132 ± 20%
31 | NS(=O)(=O)c1cccc2c1c([N+](=O)[O-])cc1nc(O)c(O)nc12 [NBQX disodium salt] | 112 ± 14%
32 | CCCc1c(OCCCOc2ccc(OCC(=O)O)cc2)ccc(C(C)=O)c1O | 135 ± 1.4%
33 | COC1CCC(C(=O)c2ccc3nc4c(cc3c2)CCCO4)CC1 (centres undefined) | 136 ± 27%
34 | CC1(C)CC(=O)C(C2C3=C(CC(C)(C)CC3=O)Oc3ccccc32)C(=O)C1 (centres undefined) | 127 ± 18%
35 | CCOc1ccc(Nc2nc(-c3c(C)nc4ccccn34)cs2)cc1 | 127 ± 44%
36 | CCn1c(=O)[nH]c2cc(Cl)c(Cl)cc21 | 89.8 ± 61%
37 | CCN(CC)CCOc1ccc(Cc2ccccc2)cc1 [DPPE fumarate] | 75.7 ± 1.7%
38 | COc1ccc(Br)cc1S(=O)(=O)NC(=O)/C=C/c1ccccc1Cc1ccc2ccccc2c1 | 125 ± 12%
39 | CC(=O)NCC(=O)N[C@H](CCC(=O)O)C(=O)O [N-Acetylglycyl-D-glutamic acid] | 132 ± 22%
